Our source for the AC50 and outcome values is PubChem BioAssay (EPA / NIEHS).

Molecules are shown by their SMILES. Active and inactive are the calls of the source. The calls were made as follows: active = hit-call score of the fitted dose curve at least 0.9, where 1 is the maximum; inactive = score below 0.9.

Settings in all cases: mRNA level, 48 h; actives raise or lower the signal
Read-out in assay [1]: Insulin-like growth factor-binding protein 1 (IGFBP1), IGFBP1 (gene 3484)
Kind of assay: LTEA_HepaRG_IGFBP1: Life Technologies and Expression Analysis (LTEA) Assay for Insulin-like growth factor-binding protein 1 (IGFBP1) using HepaRG (AID 2283508). The essentials:
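Read-out is qRT-PCR transcript level normalized to three housekeeping genes, fitted in both directions against 0.5% DMSO. Differentiated HepaRG cells received eight half-log concentrations (top 100 uM) in duplicate for 48 h in serum-free induction medium.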

Read-out in assay [2]: Interleukin 6 (IL6), IL6 (gene 3569)
Kind of assay: LTEA_HepaRG_IL6: Life Technologies and Expression Analysis (LTEA) Assay for Interleukin 6 (IL6) using HepaRG (AID 2283509). Put shortly: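 Differentiated human HepaRG cells, plated 48 h then switched to serum-free induction medium, were exposed in duplicate for 48 h to eight half-log concentrations up to 100 uM in 0.5% DMSO. IL6 mRNA measured by qRT-PCR, normalized to ACTB/GAPDH/POLR2A.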

Read-out in assay [3]: Interleukin 6 Receptor (IL6R), IL6R (gene 3570)
Kind of assay: LTEA_HepaRG_IL6R: Life Technologies and Expression Analysis (LTEA) Assay for Interleukin 6 Receptor (IL6R) using HepaRG (AID 2283510).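 As to AC50: TaqMan qRT-PCR signal normalized to ACTB GAPDH and POLR2A housekeeping genes.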 The essentials:
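Concentration-response in human liver HepaRG cells: eight concentrations from 100 uM downward by half-logs, 48 h exposure, 0.5% DMSO vehicle. IL6R mRNA change measured by qRT-PCR and fitted in both directions relative to vehicle.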

Read-out in assay [4]: Potassium channel subfamily K member 1 (KCNK1), KCNK1 (gene 3775)
The assay can be described thus: LTEA_HepaRG_KCNK1: Life Technologies and Expression Analysis (LTEA) Assay for Potassium channel subfamily K member 1 (KCNK1) using HepaRG (AID 2283511). Put shortly:
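Differentiated human HepaRG cells in serum-free induction medium were exposed in duplicate for 48 h to 8 half-log concentrations up to 100 uM in 0.5% DMSO. KCNK1 mRNA was measured by TaqMan qRT-PCR, normalized to ACTB, GAPDH and POLR2A, and fitted bidirectionally versus DMSO.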

Read-out in assay [5]: Keratin 19 (KRT19), KRT19 (gene 3880)
Kind of assay: LTEA_HepaRG_KRT19: Life Technologies and Expression Analysis (LTEA) Assay for Keratin 19 (KRT19) using HepaRG (AID 2283512). The essentials: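 KRT19 transcript measured by TaqMan qRT-PCR, referenced to three housekeeping genes, after HepaRG cells received test chemicals for 48 h. Eight half-log concentrations, top 100 uM, 0.5% DMSO vehicle; increases and decreases both fitted.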

Read-out in assay [6]: JUN Transcription Factor, JUN (gene 3725)
The assay can be described thus: LTEA_HepaRG_JUN: Life Technologies and Expression Analysis (LTEA) Assay for JUN Transcription Factor using HepaRG (AID 2283513). The essentials: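 Human HepaRG liver cells receive test chemicals in 0.5% DMSO for 48 h across an eight-point range topping at 100 uM. Expression changes in JUN are scored in both directions against the DMSO vehicle.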

Read-out in assay [7]: Lipase C (LIPC), LIPC (gene 3990)
Kind of assay: LTEA_HepaRG_LIPC: Life Technologies and Expression Analysis (LTEA) Assay for Lipase C (LIPC) using HepaRG (AID 2283514). Put shortly: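 Differentiated human HepaRG cells in serum-free induction medium were exposed in duplicate for 48 h to eight concentrations (top 100 uM, half-log steps, 0.5% DMSO). LIPC mRNA was quantified by TaqMan qRT-PCR, normalized to ACTB, GAPDH and POLR2A, with bidirectional fitting versus DMSO.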

Read-out in assay [8]: Lipoprotein lipase (LPL), LPL (gene 4023)
The assay can be described thus: LTEA_HepaRG_LPL: Life Technologies and Expression Analysis (LTEA) Assay for Lipoprotein lipase (LPL) using HepaRG (AID 2283515). The essentials:
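Differentiated human HepaRG cells in serum-free induction medium were exposed in duplicate for 48 h to eight half-log concentrations (top 100 uM) in 0.5% DMSO. LPL mRNA was quantified by TaqMan qRT-PCR, normalized to ACTB, GAPDH and POLR2A.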

Read-out in assay [9]: MicroRNA 122 (MIR122), gene 406906
Kind of assay: LTEA_HepaRG_MIR122: Life Technologies and Expression Analysis (LTEA) Assay for MicroRNA 122 (MIR122) using HepaRG (AID 2283516). Also: the transcript read is the microRNA miR-122. Put shortly:
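HepaRG, 48 h exposure, 8-pt half-log from 100 uM, 0.5% DMSO; TaqMan qRT-PCR; bidirectional fit vs DMSO.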

Read-out in assay [10]: matrix metalloproteinase-10 (MMP10), MMP10 (gene 4319)
The assay can be described thus: LTEA_HepaRG_MMP10: Life Technologies and Expression Analysis (LTEA) Assay for matrix metalloproteinase-10 (MMP10) using HepaRG (AID 2283517). Put shortly: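 HepaRG, collagen I, ~100,000 cells/well; serum-free induction medium; 48 h exposure, duplicate, 8-pt half-log to 100 uM, 0.5% DMSO. Readout: TaqMan qRT-PCR, normalized to ACTB/GAPDH/POLR2A; bidirectional fit vs DMSO.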

Read-out in a further assay: MYC, MYC (gene 4609)
Kind of assay: LTEA_HepaRG_MYC: Life Technologies and Expression Analysis (LTEA) Assay for MYC using HepaRG (AID 2283518). Put shortly: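 MYC transcript changes, up or down relative to 0.5% DMSO, from TaqMan qRT-PCR normalized to three housekeeping genes. Human HepaRG cultures received chemicals for 48 h at eight half-log concentrations up to 100 uM, in duplicate.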

Read-out in assay [11]: matrix metalloproteinase-3 (MMP3), MMP3 (gene 4314)
The assay can be described thus: LTEA_HepaRG_MMP3: Life Technologies and Expression Analysis (LTEA) Assay for matrix metalloproteinase-3 (MMP3) using HepaRG (AID 2283519). Put shortly:
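Differentiated human HepaRG cells, plated 48 h on collagen I, were exposed in duplicate for 48 h in serum-free induction medium to eight half-log concentrations up to 100 uM in 0.5% DMSO. MMP3 mRNA was quantified by TaqMan qRT-PCR, normalised to ACTB, GAPDH and POLR2A.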

Read-out in assay [12]: Nuclear factor NF-kappa-B p105 subunit (Homo sapiens) (UniProt P19838)
The assay can be described thus: LTEA_HepaRG_NFKB1: Life Technologies and Expression Analysis (LTEA) Assay for Nuclear Factor Kappa B Subunit 1 (NFKB1) using HepaRG (AID 2283521).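 Also: TaqMan qRT-PCR transcript normalised to ACTB GAPDH and POLR2A housekeeping genes.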 The essentials: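 HepaRG, 48 h exposure; 8-pt half-log series from 100 uM in 0.5% DMSO; duplicates. Readout: NFKB1 mRNA by qRT-PCR (Fluidigm arrays), housekeeping-normalized. Gain/loss fit vs DMSO baseline.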

Read-out in assay [13]: Protein phosphatase 2A (PPP2R4), PTPA (gene 5524)
The assay can be described thus: LTEA_HepaRG_PPP2R4: Life Technologies and Expression Analysis (LTEA) Assay for Protein phosphatase 2A (PPP2R4) using HepaRG (AID 2283522). Put shortly: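 Gene-expression endpoint in HepaRG hepatic cells: 48 h treatment across eight half-log concentrations up to 100 uM in 0.5% DMSO. PPP2R4 mRNA by qRT-PCR, normalized to three endogenous control genes.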

Read-out in assay [14]: Phosphatase and tensin (PTEN), PTEN (gene 5728)
Kind of assay: LTEA_HepaRG_PTEN: Life Technologies and Expression Analysis (LTEA) Assay for Phosphatase and tensin (PTEN) using HepaRG (AID 2283523). Put shortly:
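Differentiated human HepaRG cells, plated 48 h then switched to serum-free induction medium, were exposed in duplicate for 48 h to eight half-log concentrations up to 100 uM in 0.5% DMSO. PTEN mRNA measured by TaqMan qRT-PCR, normalized to ACTB/GAPDH/POLR2A, bidirectional fit versus DMSO.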

Read-out in assay [15]: solute carrier (SLC22A1), SLC22A1 (gene 6580)
Kind of assay: LTEA_HepaRG_SLC22A1: Life Technologies and Expression Analysis (LTEA) Assay for solute carrier (SLC22A1) using HepaRG (AID 2283524). Put shortly:
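Human HepaRG cells were plated 48 h, switched to serum-free induction medium, then exposed in duplicate for 48 h to 8-point half-log series from 100 uM in 0.5% DMSO. SLC22A1 mRNA measured by qRT-PCR, normalized to ACTB/GAPDH/POLR2A, fitted bidirectionally versus DMSO.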

Read-out in assay [16]: Pyruvate Dehydrogenase Kinase 4 (PDK4), PDK4 (gene 5166)
The assay can be described thus: LTEA_HepaRG_PDK4: Life Technologies and Expression Analysis (LTEA) Assay for Pyruvate Dehydrogenase Kinase 4 (PDK4) using HepaRG (AID 2283525). Put shortly: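 Differentiated human HepaRG cells, pre-cultured 48 h, were exposed in duplicate for 48 h in serum-free induction medium to eight half-log concentrations up to 100 uM in 0.5% DMSO. PDK4 mRNA was quantified by qRT-PCR, normalized to ACTB, GAPDH and POLR2A, bidirectional fitting versus DMSO.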

Read-out in assay [17]: NAD(P)H dehydrogenase [quinone] 1 (NQO1), NQO1 (gene 1728)
The assay can be described thus: LTEA_HepaRG_NQO1: Life Technologies and Expression Analysis (LTEA) Assay for NAD(P)H dehydrogenase [quinone] 1 (NQO1) using HepaRG (AID 2283526). The essentials:
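Human HepaRG hepatic cells received chemicals for 48 h in serum-free induction medium with 0.5% DMSO, up to 100 uM. Expression was assessed by TaqMan qRT-PCR against housekeeping controls and fitted bidirectionally against DMSO.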

Read-out in assay [18]: Paternally Expressed 10 (PEG10), PEG10 (gene 23089)
Kind of assay: LTEA_HepaRG_PEG10: Life Technologies and Expression Analysis (LTEA) Assay for Paternally Expressed 10 (PEG10) using HepaRG (AID 2283520).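 Also: PEG10 transcript by qRT-PCR normalised to ACTB GAPDH and POLR2A.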 Put shortly:
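Chemicals tested on HepaRG cells for 48 h, highest concentration 100 uM. PEG10 expression assessed by qRT-PCR relative to DMSO control.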

Read-out in assay [19]: Nuclear factor erythroid 2-related factor 2 (Homo sapiens) (UniProt Q16236)
Kind of assay: LTEA_HepaRG_NFE2L2: Life Technologies and Expression Analysis (LTEA) Assay for Nuclear factor erythroid 2-related factor 2 (NFE2L2) Transcription Factor using HepaRG (AID 2283527).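 Also: TaqMan qRT-PCR transcript level normalised to ACTB GAPDH and POLR2A housekeeping genes.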 Put shortly:
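Differentiated human HepaRG cells in serum-free induction medium were exposed for 48 h to eight concentrations (top 100 uM, half-log dilutions, 0.5% DMSO), in duplicate. NFE2L2 mRNA was quantified by TaqMan qRT-PCR, normalized to ACTB, GAPDH and POLR2A, with bidirectional fitting versus DMSO.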

Nuclear factor NF-kappa-B p105 subunit (Homo sapiens), sequence (P19838 whole entry, looked up): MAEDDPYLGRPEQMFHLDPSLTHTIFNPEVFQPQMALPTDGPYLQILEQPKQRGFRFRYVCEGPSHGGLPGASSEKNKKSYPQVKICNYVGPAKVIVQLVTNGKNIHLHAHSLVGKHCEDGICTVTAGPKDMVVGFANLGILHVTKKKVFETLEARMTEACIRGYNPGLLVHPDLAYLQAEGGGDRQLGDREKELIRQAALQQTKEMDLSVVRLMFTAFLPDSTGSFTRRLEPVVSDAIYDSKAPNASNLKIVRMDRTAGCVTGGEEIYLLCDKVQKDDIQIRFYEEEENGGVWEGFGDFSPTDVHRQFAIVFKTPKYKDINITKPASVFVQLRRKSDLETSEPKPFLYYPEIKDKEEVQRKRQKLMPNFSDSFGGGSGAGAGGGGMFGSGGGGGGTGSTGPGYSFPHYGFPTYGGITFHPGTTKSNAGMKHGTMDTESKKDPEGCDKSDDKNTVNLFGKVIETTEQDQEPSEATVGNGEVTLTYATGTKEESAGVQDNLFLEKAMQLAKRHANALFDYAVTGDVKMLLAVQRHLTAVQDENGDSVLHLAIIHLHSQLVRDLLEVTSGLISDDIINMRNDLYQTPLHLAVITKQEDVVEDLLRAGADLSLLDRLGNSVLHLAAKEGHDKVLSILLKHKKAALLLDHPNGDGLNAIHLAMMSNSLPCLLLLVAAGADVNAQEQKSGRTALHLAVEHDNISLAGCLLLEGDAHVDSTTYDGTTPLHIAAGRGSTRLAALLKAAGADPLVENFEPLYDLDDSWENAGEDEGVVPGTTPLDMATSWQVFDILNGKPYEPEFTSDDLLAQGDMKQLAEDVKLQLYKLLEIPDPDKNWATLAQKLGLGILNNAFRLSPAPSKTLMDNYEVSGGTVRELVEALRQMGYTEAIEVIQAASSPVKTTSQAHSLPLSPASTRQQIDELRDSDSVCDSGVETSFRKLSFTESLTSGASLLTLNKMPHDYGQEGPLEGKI
Nuclear factor erythroid 2-related factor 2 (Homo sapiens), sequence (Q16236 whole entry, looked up): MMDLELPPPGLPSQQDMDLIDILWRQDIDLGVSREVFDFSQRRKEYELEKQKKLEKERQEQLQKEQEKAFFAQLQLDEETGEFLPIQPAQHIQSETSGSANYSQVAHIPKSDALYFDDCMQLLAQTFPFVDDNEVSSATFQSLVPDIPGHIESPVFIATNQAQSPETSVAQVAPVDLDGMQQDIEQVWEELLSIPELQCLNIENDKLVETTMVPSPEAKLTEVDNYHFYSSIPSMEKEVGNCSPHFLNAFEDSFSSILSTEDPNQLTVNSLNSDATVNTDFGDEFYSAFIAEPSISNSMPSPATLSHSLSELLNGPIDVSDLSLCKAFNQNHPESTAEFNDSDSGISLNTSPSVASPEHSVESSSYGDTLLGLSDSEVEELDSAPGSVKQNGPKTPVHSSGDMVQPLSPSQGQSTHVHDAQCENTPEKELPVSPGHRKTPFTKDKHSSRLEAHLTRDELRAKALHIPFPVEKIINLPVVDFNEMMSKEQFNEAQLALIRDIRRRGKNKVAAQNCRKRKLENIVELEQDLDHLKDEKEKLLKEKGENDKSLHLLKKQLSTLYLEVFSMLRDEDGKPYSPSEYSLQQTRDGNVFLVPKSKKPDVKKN

In the case of `CC(c1ccc(O)cc1)(c1ccc(O)cc1)c1ccc(O)cc1`, the AC50 (commonly the concentration at which the activity in the assay is half-maximal) was 18.8 µM (active) in assay [1]; 80.8 µM (active) in [2]; 72.7 µM (active) in assay [3]; 50 µM (active) in assay [5]; 82.9 µM (active) in assay [6]; 68.6 µM (active) in assay [8]. Moreover, the half-maximal activity concentration (AC50) in assay [9] is 77.9 µM (active); in assay [10], 50 µM (active); with MYC, MYC (gene 4609), 94.2 µM (active); in assay [13] it was 69.7 µM (active); in assay [14], 74.3 µM (active); in assay [15] it was 41.4 µM (active). Further, the AC50 in [16] is 70.9 µM (active). Moreover, the call in assay [4], in [7], in [11], in assay [12] and in assay [17] was inactive.

As for `CCC(C)(c1ccc(O)cc1)c1ccc(O)cc1`, the outcome in [1], in assay [2], in assay [3], in [4], in [5] and in [6] was inactive. The outcome was “inactive” in [7]; “inactive” in [8]; “inactive” in assay [9]; “inactive” in assay [10]; “inactive” with MYC, MYC (gene 4609); “inactive” in [11]. In addition, the outcome in [12], in assay [13], in assay [14], in [15], in [16] and in [17] was inactive. For the same molecule, the result in assay [19] was inactive. Also, the AC50 in assay [18] was 80.3 µM (active).

In the case of `Oc1c(Cl)c(Cl)c(Cl)c(Cl)c1Cl`, the AC50 in [1] was 7.05 µM (active); in [3], 5.66 µM (active); in [4], 34.5 µM (active); in [5], 6.33 µM (active); in [7], 4.24 µM (active); in assay [8] it was 5.08 µM (active). For the same molecule, the AC50 is 3.65 µM (active) in assay [9]; 25.5 µM (active) in assay [10]; 16.1 µM (active) with MYC, MYC (gene 4609); 6.02 µM (active) in assay [11]; 2.11 µM (active) in assay [18]; 2.22 µM (active) in [13]. Moreover, the AC50 was 6.88 µM (active) in assay [14], 3.31 µM (active) in assay [15] and 6.48 µM (active) in assay [17]. The outcome in assay [6] and in assay [16] was inactive.
